Source: PubChem (several laboratories)
Sampled rows, rich in hits. Any-hit rate of the full collection: about 5.7%.
Hsp90 block = tumor Hsp90 inhibitors, primary screen, cell lysate, fluorescence polarization, NCI-N417 lysate. AID 429, 2006. inhibition, % at 30 µM. Heat shock protein HSP 90-alpha (Homo sapiens), P07900. hit rate 0.35% among 64,000. Cy3B-geldanamycin FP displacement;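 active = inhibition above 50%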;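 also: 0% = tracer plus lysate wells and 100% = tracer alone without lysate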
A340 absorber = compound light absorbance at 340 nm, profiling panel, artefact control, biochemical, MLSMR library, data from PS, PMK, MK assays; fold change at 10 µM; 65,000 tested, under 10 active; compound absorbance at 340 nm, fold over control;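 active = at 10 µM dose, initial 340 nm absorbance at least 2 fold that of control wells; inactive = change under 2 fold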;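 also: initial absorbance extrapolated from kinetic A340 decline of NADH oxidation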
NADH enzymes = inhibitors of PK/LDH coupling enzymes, profiling panel, artefact control, biochemical, MLSMR library | coupled PK/LDH NADH assays, four targets | IC50, µM (series often up to 10 µM), for the others: top-dose inhibition | hit rate 0.02% among 65,000;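 active = single-dose screening hits from any of four coupled enzyme assays that gave an IC50 when retested across doses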;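 also: the DPM-DC format reads NADH fluorescence rather than 340 nm absorbance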
DUSP1 inh = MKP-1 phosphatase inhibitors, primary screen, biochemical, in vitro; hit rate 0.15% among 65,000; inhibition, %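 (compounds tested at a single concentration somewhere between 10 and 100 µM)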; recombinant MKP-1, OMFP hydrolysis fluorescence; AID 374, 2006;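 active = inhibition above about 50%, limit read from the data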;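 also: 0% = DMSO max control wells and 100% = wells with enzyme stopped by NaOH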
Target sequence (P28562 whole entry, looked up): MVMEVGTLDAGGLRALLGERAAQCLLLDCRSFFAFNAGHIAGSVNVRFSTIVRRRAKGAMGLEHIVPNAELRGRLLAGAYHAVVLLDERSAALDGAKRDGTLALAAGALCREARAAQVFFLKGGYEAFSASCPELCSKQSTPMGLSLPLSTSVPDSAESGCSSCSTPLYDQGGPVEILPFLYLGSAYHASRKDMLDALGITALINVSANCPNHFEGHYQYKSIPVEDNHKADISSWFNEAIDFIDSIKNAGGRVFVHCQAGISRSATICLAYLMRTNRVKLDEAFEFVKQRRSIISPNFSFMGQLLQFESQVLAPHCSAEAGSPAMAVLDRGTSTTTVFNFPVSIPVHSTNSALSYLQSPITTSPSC
Fluor 339 460 = intrinsic fluorescence of library compounds, ex339/em460 – biochemical, MLSMR library, data from DPM-DC assay, artefact control, profiling panel | compound autofluorescence, ex339/em460 nm, NADH buffer; stronger effect = higher value; 1 = no-compound wells, NADH background | fluorescence fold increase at 10 µM | hit rate 5.5% among 65,000;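 active = at 10 µM, mean starting fluorescence two-fold or more over control wells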;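 also: signal is the first read of a kinetic run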
Cdc25B inh = inhibitors of Cdc25B phosphatase catalytic domain, primary screen, biochemical, OMFP fluorescence. recombinant Cdc25B, OMFP fluorescence Ex485/Em525. inhibition, %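 (compounds tested at 10 µM final in the well)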. AID 368, 2006. hit rate 0.1% among 65,000; in the data active = inhibition above about 50%
Active calls of the source: *; . = no result given.

SMILES	Hsp90 block	A340 absorber	NADH enzymes	DUSP1 inh	Fluor 339 460	Cdc25B inh
CCn1c(=O)c(C)nn2c3ccccc3nc12	-4	1	6%	-5	1.1	4
CC(=O)N[C@@H](Cc1c[nH]c2ccccc12)C(=O)OCc1cc(C(F)(F)F)cc(C(F)(F)F)c1	-1	.	.	.	.	.
CC(C)c1nc(SCC(=O)NCc2ccc3c(c2)OCO3)c2c(=O)n(C)c(=O)n(C)c2n1	2	1.1	1%	13	1.1	-8
N#Cc1nc(-c2ccc(OCc3ccc(Cl)cc3)cc2)oc1NCc1cccnc1	-1	1.1	2%	-8	1.5	-4
COC(=O)c1ccc(Cn2nnc3c(sc4nc(N5CCOCC5)c5c(c43)CCCC5)c2=O)o1	-1	1	4%	-9	1.1	-34
COCc1cc(C)[nH]c(=O)c1C#N	-2	1.1	2%	0	2.2*	-7
COC(=O)C1=C(C)N2C(=O)CSC2=NC1c1ccc2c(c1)OCO2 (configuration not stated)	-3	1.1	6%	-4	1	-2
Cc1nc2oc3c(NCC4CCCO4)ncnc3c2c2c1COC(C)(C)C2 (configuration not stated)	0	1	12%	-15	2.1*	5
O=C(c1cnn2c(C(F)F)cc(C3CC3)nc12)N1CCOCC1	-1	1	12%	-3	1.1	-1
COC(=O)Cn1cnc(=O)c(C#N)c1/C=C/N(C)C	-2	1.1	0%	-10	1.1	-6
CN1C(=O)N(C)C2(c3ccccc3)N(C)C(=O)NC12c1ccccc1 (configuration not stated)	3	1	14%	-3	1.1	10
O=C(COc1ccccc1)N1CCN(S(=O)(=O)c2cccs2)CC1	.	1	5%	-2	1.1	61*
Cc1ccc(-c2nnc3ccc(SCC(=O)Nc4cc(C)on4)nn23)cc1	-4	1	5%	9	2*	-21
Cc1ccc(CCNC(=O)C2CCC(=O)N2C2CCCC2)cc1 (configuration not stated)	-5	0.97	3%	-11	1	-17
Cc1ccnc(NC(=O)CCC(=O)N(CC(=O)NC2CCCCC2)CC2CCCO2)c1 (configuration not stated)	1	1	1%	-24	1.1	-2
CC(CCc1ccccc1)NC(=O)C1CCN(S(=O)(=O)N2CCCCC2)CC1 (configuration not stated)	0	1	3%	19	1.1	-2
O=C(CSc1nc(-c2cccs2)cc(C(F)(F)F)n1)NCc1ccco1	-3	1.1	7%	24	1.1	7
CC1=C(C(=O)Nc2cccc(C)n2)C(c2ccc3c(c2)OCO3)C2=C(CC(c3ccco3)CC2=O)N1 (configuration not stated)	-4	1.1	7%	10	2.3*	5
CCCn1c(C)nc2c(c1=O)c1nc3ccccc3nc1n2CCC1=CCCCC1	-5	1.1	5%	31	3.8*	1
CCOc1ncccc1C(=O)Nc1ccc2c(C)cc(=O)oc2c1	-2	1	8%	0	2.2*	-24
Nc1nc2ccccc2nc1N	0	1.1	4%	-2	2.1*	3
CCCN1CCN(C(c2cc3cc(OCC)ccc3[nH]c2=O)c2nnnn2C2CCCCC2)CC1 (configuration not stated)	-1	1	5%	20	4.3*	-3
COCCCNc1oc(-c2ccccc2OC)nc1C#N	-3	1.1	14%	-13	3.9*	-10
Cc1cc(C)n2cc(CSC3=NCCS3)nc2n1	-4	1	1%	-3	4.8*	-15
CCCOC(=O)C1=C(C)NC2=C(C(=O)CCC2)C1c1cccs1 (configuration not stated)	-1	1.1	8%	9	1.7	5
SMILES	Hsp90 block	A340 absorber	NADH enzymes	DUSP1 inh	Fluor 339 460	Cdc25B inh
O=c1oc(-c2cccs2)nc2sc3c(c12)CCCCC3	-3	1	5%	13	2.1*	-11
Cc1ccc(C2C=C(c3ccccc3OC(F)F)Nc3ncnn32)cc1 (configuration not stated)	1	1	12%	12	2.1*	2
COC(=O)c1[nH]c2ccc(C)cc2c1NC(=O)CCN1CCN(Cc2ccc3c(c2)OCO3)CC1	-5	1	8%	-8	2.3*	0
Cn1nc(-c2ccc(Cl)cc2)c2cc(C(=O)N3CCOCC3)sc21	-4	1.1	11%	10	1.3	-7
COCc1cc(C)nc2sc(C(=O)OC(C)C)c(N)c12	-11	1.1	9%	4	2.1*	-5
CCOC(=O)C(C)Sc1nc(-c2ccco2)cc(C(F)(F)F)c1C#N (configuration not stated)	-10	1.1	8%	13	2.8*	6
CCCCCn1c(SCC(=O)OCC)nc2cc(C(=O)NCc3ccco3)ccc2c1=O	2	1	5%	-4	1.1	-20
COC(=O)c1[nH]c2cccc(Cl)c2c1NC(=O)CN1CCCCC1C (configuration not stated)	-6	1	5%	-3	1.2	10
CCN(CC)c1cc(C)c2cc(NC(=O)CNC(C)=O)ccc2n1	.	1.1	7%	28	2.2*	-15
O=C(NCc1ccccc1)N(Cc1cc2cc3c(cc2[nH]c1=O)OCCO3)CC1CCCO1 (configuration not stated)	-1	1.1	3%	4	3.7*	2
CCC(C)(C)NC(=O)CN(C(=O)c1snc(C(N)=O)c1N)c1ccc2c(c1)OCO2	0	1	4%	18	1.1	8
CN(C(=O)c1cccc(C#N)c1)c1nnc(-c2ccncc2)s1	-1	1	12%	-24	2.4*	2
N#Cc1c(N)c(C#N)c(-c2ccc(O)cc2)c2c1CCCC2	0	1	3%	13	2.9*	6
Cc1ccc2c(c1)nnn2C1CCN(C(=O)C2CCCCC2)CC1	1	1	2%	14	1.2	-11
CCCCN(CC)CCCNC(=O)c1cc2cc3ccc(OC)cc3nc2o1	3	1.1	8%	2	5.1*	3
CCC(=O)N1CCN(c2cc3c(cc2F)c(=O)c(C(=O)O)cn3CC)CC1	-4	1.1	3%	24	4.8*	-1
Cc1ccc(NCc2nnc(SCC(=O)c3ccccc3)n2Cc2ccco2)c(C)c1	-3	1	2%	30	1	-9
